Tg IFNy HTS = T. gondii growth inhibition under IFN-gamma; Toxoplasma gondii growth in IFN-gamma-treated host cells; active compounds read low; activity change, negative = inhibition, % (test concentration not listed); 3.8% of 69,000 active; AID 1259416; in the data active means activity change below about -70%, passing the limit was not always enough;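 further: host cells are HeLa cells infected with Toxoplasma gondii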
* marks the source's active call; other numbers are inactive results. Only a selection was taken, and hits are over-represented in it overall.

How did CC(C)NC(=O)N1CCC2(C1)CN(c1cnn(C)c1)C(=O)CN2C (stereo not given) do in these assays?
Tg IFNy HTS: -42.0

What do the screens show for `Cc1cc(F)c(Nc2ncnc3cc(OCc4ccccc4)ccc23)cc1O`?
Tg IFNy HTS: -77.0*

How did COc1ccc(-c2ccccc2[C@H]2[C@@H](C#N)N(C(=O)NC(C)C)[C@H]2CO)cc1 do in these assays?
Tg IFNy HTS: -12.0

What do the screens show for `Cc1cccc(-n2cc(-c3ccnc(NC(C)Cc4ccncc4)n3)cn2)c1` (stereo not given)?
Tg IFNy HTS: -50.7

How did C[C@H]1CN([C@@H](C)CO)C(=O)c2cc(NC(=O)CCCN(C)C)ccc2O[C@H]1CN(C)Cc1ccc(Cl)c(Cl)c1 do in these assays?
Tg IFNy HTS: -63.5

How did O=C(NCCc1csc(-c2ccccc2)n1)c1ccc(Cl)cc1 do in these assays?
Tg IFNy HTS: 399.1

How did CN(C)CCO[C@H]1CN(c2ncccn2)[C@H]2COC[C@@H]12 do in these assays?
Tg IFNy HTS: 81.2

What do the screens show for `Cc1onc(-c2ccccc2)c1C(=O)Oc1ccccc1N1CCOCC1`?
Tg IFNy HTS: -17.8

What do the screens show for `COc1ccc(-c2cc(C)nc(C3CCNCC3)n2)cc1`?
Tg IFNy HTS: -39.8

Results for Cc1nc([C@H]2C[C@H]3CCN(C(=O)c4c(C)noc4C)C[C@@H]3O2)n[nH]1 ?
Tg IFNy HTS: -10.9

What do the screens show for `Cc1ccc(-c2cc(C(=O)N3CCN(S(=O)(=O)N4CCOCC4)CC3)no2)cc1`?
Tg IFNy HTS: -1.3

How did CCn1c(C)nc2cc(NC(=O)c3cnc(N4CCOCC4)nc3)ccc21 do in these assays?
Tg IFNy HTS: -8.3

Results for O=C(CCSc1nc(-c2ccc3c(c2)OCO3)cc(C(F)(F)F)n1)N1CCCCC1 ?
Tg IFNy HTS: -76.3*

Results for CCOC(=O)c1oc2ccccc2c1NC(C)=O ?
Tg IFNy HTS: 15.7

Results for C[C@H](CO)N1C[C@H](C)[C@@H](CN(C)Cc2ccc(Cl)c(Cl)c2)Oc2ccc(NC(=O)CCCN(C)C)cc2C1=O ?
Tg IFNy HTS: 11.9

Results for CC(C)Cc1ncc2c(n1)CN(C(=O)c1ccc(=O)n(C)n1)C2 ?
Tg IFNy HTS: -3.7

Results for O=C(c1ccc[nH]1)N1Cc2nccn2CC(CN2CCCC2)C1 (stereo not given) ?
Tg IFNy HTS: -5.5

How did OCc1ccc(CN(Cc2ccncc2)Cc2ccc(F)cc2)o1 do in these assays?
Tg IFNy HTS: -7.7

How did Cc1cc(Nc2ccccn2)cc(C2CCCN(C(=O)c3n[nH]c4c3CCCCCC4)C2)n1 (stereo not given) do in these assays?
Tg IFNy HTS: -85.6*

Results for O=C(NCCc1csc(-c2cccc(F)c2)n1)c1ccccc1C(F)(F)F ?
Tg IFNy HTS: 18.8

How did Cc1ccc(-c2nc(C)c(CCNC(=O)c3ccccc3)s2)cc1 do in these assays?
Tg IFNy HTS: inactive

Results for Cc1ccc(Nc2nc(C(=O)NCc3ccccc3)nc3ccccc23)cc1 ?
Tg IFNy HTS: 13.9

Results for Cc1ccc(Nc2nc(C(=O)NC3CCCCC3)nc3ccccc23)cc1 ?
Tg IFNy HTS: -51.9

What do the screens show for `CC(=O)N[C@H]1C[C@@H](c2cccc(OCc3ccccn3)c2)O[C@@H](C(C)C)C1`?
Tg IFNy HTS: 75.7

Results for CCOc1ccccc1-c1nc(Cc2noc(-c3ccncc3)n2)c(C)o1 ?
Tg IFNy HTS: 28.2

How did COc1cccc(CC(=O)Nc2ccc(-c3nc(-c4cc(C)ccc4C)co3)cc2)c1 do in these assays?
Tg IFNy HTS: -2.5

How did NCC1Cc2cc(-c3cncc(C(=O)N4CCOCC4)n3)cc(Cl)c2O1 (stereo not given) do in these assays?
Tg IFNy HTS: 4.3

How did COc1ccccc1C(=O)N1CCc2c([nH]c3ccccc23)C1c1ccc(Cl)cc1 (stereo not given) do in these assays?
Tg IFNy HTS: 30.5

What do the screens show for `CC(Cc1ccncc1)NC(=O)CSCc1ccccc1Cl` (stereo not given)?
Tg IFNy HTS: 48.2

Results for Cc1ccc(N2CCCC3(CCN(Cc4ccc(F)cc4)C3)C2)nn1 (stereo not given) ?
Tg IFNy HTS: 2.0

What do the screens show for `C/C(=C\COc1cc(=O)[nH]c2ccccc12)CCC(O)C(C)(C)O` (stereo not given)?
Tg IFNy HTS: 58.7

Results for Clc1ccc(C2C=C(c3ccccc3)Nc3ncnn32)cc1 (stereo not given) ?
Tg IFNy HTS: -85.4*

Results for c1ccc(C(c2ccccc2)c2nc(CSc3nnnn3-c3ccccc3)no2)cc1 ?
Tg IFNy HTS: -21.3

What do the screens show for `COc1ccc2c3c(n(C)c2c1)[C@@H](CO)N(C(=O)CN(C)C)CC31CN(Cc2nccs2)C1`?
Tg IFNy HTS: -108.6*

Results for COc1ccc(-c2nc(C)c(CCNS(=O)(=O)c3cc(Cl)ccc3Cl)s2)cc1 ?
Tg IFNy HTS: 409.6

What do the screens show for `OC1=C(O)c2nc3cc(C(F)(F)F)ccc3nc21`?
Tg IFNy HTS: 27.4

Results for Cc1cccc(S(=O)(=O)N2CC[C@@H]3[C@@H](CO)Nc4ccc(-c5ccccc5F)cc4[C@@H]32)c1 ?
Tg IFNy HTS: -48.1

How did CC(=O)Nc1cc(C(=O)c2cccs2)nn(-c2ccc(Cl)cc2)c1=O do in these assays?
Tg IFNy HTS: -0.5

What do the screens show for `CCN(CC)S(=O)(=O)c1ccc2c(c1)N(Cc1nc(-c3ccccc3C)oc1C)C(=O)CS2`?
Tg IFNy HTS: -77.5*

What do the screens show for `NC(=O)c1noc(CN2CCCC(CCc3ccccc3F)C2)n1` (stereo not given)?
Tg IFNy HTS: -2.1

How did Cc1[nH]n2c(=O)cc(CSc3nnnn3-c3ccccc3)nc2c1-c1ccc(F)cc1 do in these assays?
Tg IFNy HTS: -92.5*

What do the screens show for `COc1ccc(Cl)cc1Nc1nc(C)cc(C)c1C#N`?
Tg IFNy HTS: -79.1*

How did N#Cc1cccc(CN2Cc3nccn3CC(Cn3cccn3)C2)c1 (stereo not given) do in these assays?
Tg IFNy HTS: 5.8

Results for CCC(C)NC(=O)c1nc(-c2cccc(F)c2)n2c1CCCCC2 (stereo not given) ?
Tg IFNy HTS: -97.8*

What do the screens show for `Cc1cccc(-c2nc(Cc3noc(-c4ccncc4)n3)c(C)o2)c1`?
Tg IFNy HTS: 6.7

Results for CN1C(=O)C2(NCCc3c2[nH]c2ccc(Cl)cc32)c2cc(Br)ccc21 (stereo not given) ?
Tg IFNy HTS: -8.7

What do the screens show for `Cc1cnn(Cc2nc(-c3ccc(NC(=O)c4ccccc4C(F)(F)F)cc3)oc2C)c1`?
Tg IFNy HTS: -87.9*

What do the screens show for `CCCc1[nH]c(=O)cc2cc(OC)c(OC)cc12`?
Tg IFNy HTS: -39.8

How did O=C(O)c1cc2ccccc2s1 do in these assays?
Tg IFNy HTS: -71.2*

How did CCOCC12CCCOC1CCN(C(=O)c1cc(C)nn1CC)C2 (stereo not given) do in these assays?
Tg IFNy HTS: -19.6

How did CN1CCN(c2cc(C(=O)NCCS(=O)(=O)c3ccc(F)cc3)ccn2)CC1 do in these assays?
Tg IFNy HTS: -24.2

What do the screens show for `CCN(CC)CCCNC(=O)C1=C(C)C(=O)OC12CCN(S(C)(=O)=O)CC2`?
Tg IFNy HTS: 40.9

What do the screens show for `Cc1nc(-c2ccc(CO)s2)cs1`?
Tg IFNy HTS: 9.9

What do the screens show for `O=C(Nc1ccc(F)c(Cl)c1)c1c(O)c2cccnc2n(-c2ccc(F)cc2)c1=O`?
Tg IFNy HTS: 84.4

What do the screens show for `COc1ccc2c(c1)NC1(CCN(C(=O)COc3ccc(F)cc3)CC1)c1cccn1-2`?
Tg IFNy HTS: 59.5

Results for CCOc1ccc(-c2nc(Cn3nnc(C(=O)Nc4cc(F)ccc4C)c3C)c(C)o2)cc1 ?
Tg IFNy HTS: 73.0

What do the screens show for `O=C(NCc1ccc(Cl)cc1)c1c(O)c2cccnc2n(-c2ccccc2)c1=O`?
Tg IFNy HTS: -69.1

Results for CN(C)CCN1C(=O)c2cccc3cc(N)cc(c23)C1=O ?
Tg IFNy HTS: -77.1*

Screening data: PubChem BioAssay, Broad Institute
